Data taken from PubChem BioAssay.
Active and inactive are the calls of the source.

Columns and labels:
[1] = tested on: Wnt5a (protein binding on small-molecule microarray); assay: small molecules binding Wnt5a protein – biophysical, small-molecule microarray, 635/667 nm fluorescence, primary screen (AID 1142); conditions: 635 nm fluorescence, higher = more signal;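 also: fluorescence read at 667 nm with signal to noise per printed feature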
[2] = ATP-based viability of Huh7 replicon cells – cell-based, CellTiter-Glo luminescence, basal, 48 h, cytotoxicity control for HCV replication inhibitor project, primary screen (AID 1143); conditions: higher = more signal, called active from +8 up or from −8 down;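 also: Huh7 hepatoma cells carrying a hepatitis C replication reporter with no stimulus; test concentration not given here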
[3] = basal CRE-LacZ reporter activity in PC12 – cell-based, unstimulated, primary screen (AID 1145); conditions: no forskolin, luminescence, 4.5 h, higher = more signal, called active from +8 up or from −8 down
[4] = forskolin-driven CRE-LacZ activity in PC12 – cell-based, CRE-LacZ reporter, forskolin-stimulated, primary screen (AID 1146); conditions: luminescence, 4.5 h, higher = more signal, called active from +8 up or from −8 down;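 also: PC12 cells with 6xCRE LacZ reporter stimulated by forskolin 10 µM; beta-galactosidase reporter signal reflecting CREB driven transcription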
[5] = molecular target: Streptavidin (Streptomyces avidinii) (UniProt P22629); assay: compounds binding control protein streptavidin – biophysical, small-molecule microarray, 635/667 nm fluorescence, artefact control for SMM compound annotation, primary screen (AID 1147); conditions: higher = more signal;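 also: signal reflects streptavidin binding to arrayed compounds as a control protein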
[6] = probe aInhba binding on compound microarray – biochemical, small-molecule microarray, 635/667 nm fluorescence, primary screen (AID 1148); conditions: higher = more signal;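 also: score merges 667nm spot fluorescence with signal-to-noise for antibody binding to printed compounds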
Torsin-1A (Homo sapiens) [7] = molecular target: Torsin-1A (Homo sapiens) (UniProt O14656); assay: TOR1A wild-type binding on microarray – cell lysate, small-molecule microarray, lysate, 635/667 nm, primary screen (AID 1149); conditions: COS7 hTOR1A-WT lysate, 635 nm fluorescence, higher = more signal
Torsin-1A (Homo sapiens) [8] = molecular target: Torsin-1A (Homo sapiens) (UniProt O14656); assay: torsin A mutant lysate binding on microarrays – cell lysate, small-molecule microarray, COS7 lysate, 635/667 nm fluorescence, primary screen (AID 1150); conditions: COS7 hTOR1A mutant lysate, 635 nm fluorescence, higher = more signal;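 also: score pools 667 nm emission and signal to noise measuring lysate protein binding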
[9] = tested on: Sonic hedgehog protein (Shh); assay: Sonic hedgehog microarray binding compounds – biochemical, small-molecule microarray, 635/667 nm fluorescence, primary screen (AID 1151); conditions: 635 nm fluorescence, higher = more signal;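 also: Shh protein binding to compounds spotted on small-molecule microarray slides; score combines spot fluorescence intensity with signal-to-noise across triplicate slides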
[10] = optical density shifts of acrAB sulA E. coli – strain DRC41, OD650, 48 h, E. coli filamentation inducer project, primary screen (AID 1152); conditions: higher = more signal, called active from +8 up or from −8 down;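 also: E. coli MC1000 strain DRC41 lacking acrAB efflux pump and sulA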
[11] = probe aLefty1 binding on compound microarray – biochemical, small-molecule microarray, 635/667 nm fluorescence, primary screen (AID 1153); conditions: higher = more signal;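 also: score merges spot fluorescence with signal-to-noise ratio from the scanned slide images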
[12] = plasmodial surface anion channel blockers, osmotic lysis – cell-based, P. falciparum Indochina, OD700, 1 h, primary screen (AID 1154); conditions: P. falciparum Indochina infected RBC osmotic lysis, higher = more signal, called active from +8 up or from −8 down
[13] = plasmodial surface anion channel blockers, osmotic lysis – cell-based, P. falciparum Indochina, OD700, 2 h, primary screen (AID 1155);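 also: lysis reports solute entry through the parasite surface anion channel PSAC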; conditions: P. falciparum Indochina infected erythrocytes, higher = more signal, called active from +8 up or from −8 down
[14] = changes in parasitized red cell lysis, either direction – P. falciparum Indochina, OD700, 3 h, PSAC antagonist project, primary screen (AID 1156); conditions: P. falciparum-infected erythrocytes, osmotic lysis, higher = more signal, called active from +8 up or from −8 down
[15] = plasmodial surface anion channel blockers, osmotic lysis – cell-based, P. falciparum Indochina, OD700, 18 h, primary screen (AID 1157); conditions: P. falciparum Indochina infected erythrocytes, osmotic lysis OD700, 18 h; higher = more signal, called active from +8 up or from −8 down
[16] = S6 kinase pathway phospho-S6 level changes – cell-based, A549, cytoblot, luminescence, serum-stimulated, primary screen (AID 1158); conditions: 5 h, higher = more signal;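 also: serum-stimulated A549 lung adenocarcinoma cells; signal is phosphorylated S6 detected by cytoblot immunostaining with HRP secondary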
[17] = molecular target: NADPH oxidase 2 (Homo sapiens) (UniProt P04839); assay: compounds shifting NOX2 Amplex Red fluorescence – cell-based, HEK293-NOX2, PMA-stimulated, NOX inhibitor project, primary screen (AID 1159); conditions: 45 min, higher = more signal, called active from +8 up or from −8 down; also: test concentration not given here
[18] = molecular target: NADPH oxidase 4 (Homo sapiens) (UniProt Q9NPH5); assay: compounds shifting NOX4 Amplex Red fluorescence – cell-based, HEK293-NOX4, tetracycline-induced, NOX inhibitor project, primary screen (AID 1160); conditions: HEK293-NOX4, Amplex Red H2O2 fluorescence, 45 min; higher = more signal, called active from +8 up or from −8 down
[19] = molecular target: NADPH oxidase 5 (Homo sapiens) (UniProt Q96PH1); assay: compounds shifting NOX5 Amplex Red fluorescence – cell-based, HEK293-NOX5, NOX inhibitor project, primary screen (AID 1161); conditions: HEK293-NOX5, ionomycin, 45 min, higher = more signal
[20] = compound effects on lung adenocarcinoma cell viability – A549, calcein-AM fluorescence, 48 h, basal, profiling panel (AID 1162); conditions: higher = more signal; also: test concentration not given here

NADPH oxidase 2 (Homo sapiens), sequence (P04839 whole entry, looked up): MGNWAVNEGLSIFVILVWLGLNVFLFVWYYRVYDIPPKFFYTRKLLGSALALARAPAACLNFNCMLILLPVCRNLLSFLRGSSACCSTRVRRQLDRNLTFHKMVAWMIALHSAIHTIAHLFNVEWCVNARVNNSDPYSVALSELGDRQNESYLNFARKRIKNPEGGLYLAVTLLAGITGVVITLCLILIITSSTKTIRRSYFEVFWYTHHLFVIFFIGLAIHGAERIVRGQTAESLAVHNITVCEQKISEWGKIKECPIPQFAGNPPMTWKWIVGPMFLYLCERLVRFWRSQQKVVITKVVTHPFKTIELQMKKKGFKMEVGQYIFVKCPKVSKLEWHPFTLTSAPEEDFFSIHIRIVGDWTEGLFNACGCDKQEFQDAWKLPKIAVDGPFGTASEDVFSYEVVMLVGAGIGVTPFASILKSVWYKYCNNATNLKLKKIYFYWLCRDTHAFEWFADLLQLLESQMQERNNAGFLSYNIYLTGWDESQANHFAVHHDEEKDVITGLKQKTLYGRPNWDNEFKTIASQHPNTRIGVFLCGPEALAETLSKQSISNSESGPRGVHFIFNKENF
Streptavidin (Streptomyces avidinii), sequence (P22629 whole entry, looked up): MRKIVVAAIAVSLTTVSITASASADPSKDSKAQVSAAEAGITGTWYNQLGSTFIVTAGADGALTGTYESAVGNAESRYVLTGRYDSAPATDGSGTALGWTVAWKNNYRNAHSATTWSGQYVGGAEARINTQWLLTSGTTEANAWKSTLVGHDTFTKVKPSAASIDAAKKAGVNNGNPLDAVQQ
Torsin-1A (Homo sapiens), sequence (O14656 whole entry, looked up): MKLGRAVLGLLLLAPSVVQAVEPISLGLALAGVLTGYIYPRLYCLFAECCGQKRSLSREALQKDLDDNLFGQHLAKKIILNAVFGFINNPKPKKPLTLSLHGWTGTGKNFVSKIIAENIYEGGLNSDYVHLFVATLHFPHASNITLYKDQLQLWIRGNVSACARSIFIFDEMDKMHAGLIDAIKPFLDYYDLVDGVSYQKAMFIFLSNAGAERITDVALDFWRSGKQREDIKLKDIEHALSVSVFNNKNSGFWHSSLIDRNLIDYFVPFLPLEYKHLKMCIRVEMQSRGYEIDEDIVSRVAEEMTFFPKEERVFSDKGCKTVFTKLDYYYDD
NADPH oxidase 4 (Homo sapiens), sequence (Q9NPH5 whole entry, looked up): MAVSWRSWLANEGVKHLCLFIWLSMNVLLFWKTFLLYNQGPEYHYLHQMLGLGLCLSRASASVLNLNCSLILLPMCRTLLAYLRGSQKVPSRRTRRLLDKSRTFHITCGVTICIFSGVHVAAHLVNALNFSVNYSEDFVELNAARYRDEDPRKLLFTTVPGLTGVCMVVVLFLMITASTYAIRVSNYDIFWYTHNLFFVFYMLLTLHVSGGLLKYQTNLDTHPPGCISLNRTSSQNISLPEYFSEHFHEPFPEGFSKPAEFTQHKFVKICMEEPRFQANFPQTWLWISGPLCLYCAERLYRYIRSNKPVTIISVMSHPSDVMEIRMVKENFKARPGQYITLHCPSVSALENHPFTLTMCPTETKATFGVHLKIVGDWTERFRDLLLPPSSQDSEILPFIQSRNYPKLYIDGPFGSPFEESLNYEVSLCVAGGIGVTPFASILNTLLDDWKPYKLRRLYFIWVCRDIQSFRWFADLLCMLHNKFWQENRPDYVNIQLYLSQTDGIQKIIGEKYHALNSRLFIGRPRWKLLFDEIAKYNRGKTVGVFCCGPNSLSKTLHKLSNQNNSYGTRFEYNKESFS
NADPH oxidase 5 (Homo sapiens), sequence (Q96PH1 whole entry, looked up): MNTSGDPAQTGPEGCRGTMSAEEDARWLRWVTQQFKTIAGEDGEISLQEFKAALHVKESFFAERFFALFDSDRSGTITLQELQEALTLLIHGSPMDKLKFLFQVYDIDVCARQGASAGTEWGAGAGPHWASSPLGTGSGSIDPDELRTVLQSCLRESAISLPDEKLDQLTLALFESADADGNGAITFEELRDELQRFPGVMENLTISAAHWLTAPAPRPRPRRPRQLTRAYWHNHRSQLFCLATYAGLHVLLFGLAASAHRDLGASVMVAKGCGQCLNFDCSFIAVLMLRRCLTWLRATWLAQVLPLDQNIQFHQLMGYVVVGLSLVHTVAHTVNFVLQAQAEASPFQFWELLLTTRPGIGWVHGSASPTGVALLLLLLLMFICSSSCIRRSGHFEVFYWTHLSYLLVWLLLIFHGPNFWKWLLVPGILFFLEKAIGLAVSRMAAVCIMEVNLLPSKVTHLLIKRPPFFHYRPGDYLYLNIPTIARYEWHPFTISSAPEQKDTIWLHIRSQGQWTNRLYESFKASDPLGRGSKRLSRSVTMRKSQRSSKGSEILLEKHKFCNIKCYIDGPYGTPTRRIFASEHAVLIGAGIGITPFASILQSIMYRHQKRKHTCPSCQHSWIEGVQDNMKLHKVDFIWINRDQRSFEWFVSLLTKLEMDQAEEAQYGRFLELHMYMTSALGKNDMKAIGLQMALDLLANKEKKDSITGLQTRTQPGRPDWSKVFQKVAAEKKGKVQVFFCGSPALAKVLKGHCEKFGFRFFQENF

| SMILES | composite z-score [1] | z-score [2] | z-score [3] | z-score [4] | composite z-score [5] | composite z-score [6] | composite z-score (Torsin-1A (Homo sapiens) [7]) | composite z-score (Torsin-1A (Homo sapiens) [8]) | composite z-score [9] | z-score [10] | composite z-score [11] | z-score [12] | z-score [13] | z-score [14] | z-score [15] | z-score [16] | z-score [17] | z-score [18] | z-score [19] | z-score [20] |
| --- | --- | --- | --- | --- | --- | --- | --- | --- | --- | --- | --- | --- | --- | --- | --- | --- | --- | --- | --- | --- |
| C=C(COC)/C(=C/C[C@H](OC(C)=O)c1ccc(CO)o1)c1cnc2ccccc2c1 | 0.251 | -0.461 (inactive) | 0.844 (inactive) | -1.08 (inactive) | 1.45 | 0.0173 | 1.21 | 1.42 | 2.15 | 1.23 (inactive) | -0.145 | 3.78 (inactive) | -1.35 (inactive) | -0.148 (inactive) | -2.05 (inactive) | -0.198 | 2.33 (inactive) | 0.615 (inactive) | 0.915 | 0.283 |
| O=C1c2ccccc2C(=O)c2cc([C@H]3Oc4ccccc4S(=O)(=O)N4CCC[C@@H]34)ccc21 | -0.0879 | -4.31 (inactive) | 4.29 (inactive) | -1.21 (inactive) | -0.615 | -0.0079 | -0.474 | -0.122 | -0.441 | 3.11 (inactive) | -0.0625 | 8.47 (active) | 0.452 (inactive) | 0.544 (inactive) | -1.29 (inactive) | 1.1 | 0.0288 (inactive) | -1.18 (inactive) | 0.489 | 0.326 |
| CC(=O)OC(C/C=C\B1OC(C)(C)C(C)(C)O1)c1ccccc1 (stereo not given) | -0.115 | -3.4 (inactive) | 3.04 (inactive) | -2.27 (inactive) | -0.748 | -0.284 | -0.611 | 0.301 | -0.236 | -2.2 (inactive) | -0.147 | 0.344 (inactive) | -0.832 (inactive) | -0.628 (inactive) | -1.04 (inactive) | 3.07 | -0.889 (inactive) | 0.478 (inactive) | -2.94 | 2.43 |
| CO[C@H]1O[C@H](CO)[C@@H](OC(=O)CCc2ccccc2)[C@@H]2OC(=O)[C@H](Cc3ccccc3)C/C=C/C[C@@H](Cc3ccccc3)C(=O)O[C@@H]12 | -0.221 | -3.09 (inactive) | -0.552 (inactive) | -1.18 (inactive) | -0.804 | -0.179 | 0.0387 | 0.0489 | -0.214 | 2.35 (inactive) | -0.243 | 6.07 (inactive) | 0.389 (inactive) | -1.06 (inactive) | -1.83 (inactive) | 0.939 | 1.59 (inactive) | 1.26 (inactive) | 0.751 | 1.38 |
| O=C(NC1CC1)[C@@H]1c2ccccc2C(=O)N(Cc2ccccc2C(F)(F)F)[C@H]1c1ccc(CO)cc1 | 0.312 | -0.568 (inactive) | -0.0512 (inactive) | -1.37 (inactive) | -0.47 | 0.0439 | 0.504 | 0.723 | 0.732 | 1.48 (inactive) | 0.106 | 2.17 (inactive) | 0.721 (inactive) | -0.335 (inactive) | 0.106 (inactive) | 0.152 | 0.583 (inactive) | 0.647 (inactive) | 1.26 | 1.88 |
| C=CCNC(=O)[C@@H]1[C@H]2C(=O)O[C@H](c3ccccc3)[C@H](c3ccccc3)N2[C@H](c2ccc(O)cc2)[C@@]12C(=O)N(C(=O)OCCOC)c1ccc(C#Cc3ccc(OC)cc3)cc12 | 0.334 | -2.94 (inactive) | -0.203 (inactive) | 0.417 (inactive) | 0.256 | 0.0627 | 0.808 | 0.54 | 1.06 | 1.58 (inactive) | -0.0222 | 2.52 (inactive) | 1.19 (inactive) | -0.264 (inactive) | 0.804 (inactive) | -0.0456 | 0.957 (inactive) | -0.276 (inactive) | 1.9 | -0.413 |
| COCCOC(=O)N1C(=O)[C@@]2(c3cc(C#CCNC(N)=O)ccc31)[C@H](C(=O)NC[C@H](O)c1ccccc1)[C@H]1C(=O)O[C@H](c3ccccc3)[C@H](c3ccccc3)N1[C@@H]2c1ccc(O)cc1 | 0.226 | -1.19 (inactive) | -1.02 (inactive) | -0.899 (inactive) | 0.0489 | -0.128 | 0.397 | 0.393 | 0.746 | 2.05 (inactive) | -0.196 | 0.532 (inactive) | -1.33 (inactive) | 0.527 (inactive) | -1.55 (inactive) | 1.57 | 1.46 (inactive) | 0.692 (inactive) | 0.776 | 0.834 |
| C=C[C@H](OC)[C@@H](OC(=O)Nc1ccc(OC)cc1)c1ccc(OC)c(O)c1 | -0.307 | -0.088 (inactive) | 2.03 (inactive) | -1.53 (inactive) | -1.38 | -0.348 | -0.86 | -0.657 | 0.149 | 2.02 (inactive) | -0.0984 | 1.27 (inactive) | -1.23 (inactive) | -1.84 (inactive) | -1.83 (inactive) | -0.443 | -2.28 (inactive) | -1.92 (inactive) | -2 | 0.29 |
| COc1ccc([Si](C)(C)[C@H]2[C@H](CC(=O)N(CCO)Cc3ccccc3)O[C@@]3(C(=O)N(Cc4ccc(N5CCC5=O)cc4)c4ccccc43)[C@@H]2C)cc1 | -0.161 | -2.68 (inactive) | 1.82 (inactive) | -0.316 (inactive) | -0.161 | -0.128 | 0.162 | 0.294 | 0.407 | 1.33 (inactive) | -0.188 | 27.1 (active) | 21.7 (active) | 0.241 (inactive) | 2.17 (inactive) | 1.39 | 0.946 (inactive) | 1.25 (inactive) | 2.96 | -0.0126 |
